26 compounds from PubChem BioAssay (NCATS) can be followed below.

Assay [1] deals with Cytochrome P450 2D6 (Homo sapiens) (UniProt P10635). As to the kind of experiment: Cytochrome P450 family 2 subfamily D member 6 (CYP2D6) small molecule antagonists: luciferase biochemical (cell-free) qHTS assay (AID 1645840). Also: nearly all actives have a fitted effect of over 55% in size. Also: potency is read from the fitted curve at half-maximal effect. Summed up: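 P450-Glo luminescent screen: recombinant CYP2D6 enzyme–proluciferin substrate mix preincubated with compound 10 min at room temperature, then NADPH regeneration added for 1 h at room temperature. Detection reagent added for 20 min; luciferin light read as relative luminescence units.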
Chain of Cytochrome P450 2D6 (Homo sapiens) (P10635 whole entry, looked up): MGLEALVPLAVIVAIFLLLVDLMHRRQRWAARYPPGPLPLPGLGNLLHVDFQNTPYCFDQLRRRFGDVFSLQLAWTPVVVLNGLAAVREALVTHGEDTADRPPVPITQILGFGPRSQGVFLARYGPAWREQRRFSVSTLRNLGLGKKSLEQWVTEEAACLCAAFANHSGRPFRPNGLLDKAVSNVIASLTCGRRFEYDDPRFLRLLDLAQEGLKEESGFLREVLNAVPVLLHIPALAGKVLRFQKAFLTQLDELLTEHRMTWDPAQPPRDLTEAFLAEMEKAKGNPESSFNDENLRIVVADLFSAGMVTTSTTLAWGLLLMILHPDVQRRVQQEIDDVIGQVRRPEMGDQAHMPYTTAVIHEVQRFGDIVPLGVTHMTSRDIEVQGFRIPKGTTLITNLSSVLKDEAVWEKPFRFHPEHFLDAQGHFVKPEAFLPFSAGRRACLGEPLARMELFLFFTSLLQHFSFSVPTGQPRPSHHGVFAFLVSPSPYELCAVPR
On the technique in general: In qHTS, concentration-response curves come from the screen itself.

The target in assay [2] is Cytochrome P450 2C9 (Homo sapiens) (UniProt P11712). As to the kind of experiment: Cytochrome P450 family 2 subfamily C member 9 (CYP2C9) small molecule antagonists: luciferase biochemical (cell-free) qHTS assay (AID 1645842). Also: nearly all actives have a fitted effect of over 55% in size. Also: potency is read from the fitted curve at half-maximal effect. Summed up:
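Luminescence, after 20 min with luciferin detection reagent, reflected CYP2C9 turnover during a 1 h NADPH-driven reaction at 37C. Enzyme-substrate mix contained 0.4% bovine serum albumin and was preincubated with compound 10 min at room temperature.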

Assay [3] is described as follows: Primary qHTS for inhibitors of nuclear receptor binding SET domain protein 2 (NSD2) in an isogenic RCH-ACV NSD2 p.E1099K mutant (9B) (AID 1645876; active = well fitted curve in the direction sought with a large enough effect; an effect the other way counts as inactive or inconclusive; also: nearly all actives have a fitted effect of over 70% in size; also: potency is read from the fitted curve at half-maximal effect).
Assay [4] deals with Cytochrome P450 3A4 (Homo sapiens) (UniProt P08684). As to the kind of experiment: Cytochrome P450 family 3 subfamily A member 4 (CYP3A4) small molecule antagonists: luciferase qHTS assay (AID 1645841). Also: nearly all actives have a fitted effect of over 45% in size. Summed up: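 P450-Glo CYP3A4 enzyme with proluciferin substrate preincubated 10 min with compound at room temperature, then NADPH regeneration 1 h. Luciferin detection reagent added for 20 min; luminescence recorded. Ketoconazole positive control.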
Chain of Cytochrome P450 3A4 (Homo sapiens) (P08684 whole entry, looked up): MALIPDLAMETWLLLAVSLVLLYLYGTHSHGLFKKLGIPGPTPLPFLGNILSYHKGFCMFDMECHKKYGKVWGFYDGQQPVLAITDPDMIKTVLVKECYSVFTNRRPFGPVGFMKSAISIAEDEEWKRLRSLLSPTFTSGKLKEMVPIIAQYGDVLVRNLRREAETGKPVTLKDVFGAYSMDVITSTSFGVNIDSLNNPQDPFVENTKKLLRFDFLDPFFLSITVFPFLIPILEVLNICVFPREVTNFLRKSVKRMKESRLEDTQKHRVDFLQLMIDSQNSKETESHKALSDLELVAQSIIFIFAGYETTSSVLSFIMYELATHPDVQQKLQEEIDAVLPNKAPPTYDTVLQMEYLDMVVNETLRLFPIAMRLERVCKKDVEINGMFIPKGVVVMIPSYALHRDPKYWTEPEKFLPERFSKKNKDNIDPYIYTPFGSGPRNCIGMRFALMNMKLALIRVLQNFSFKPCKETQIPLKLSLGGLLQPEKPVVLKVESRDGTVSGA

The nature of assay [5]: Primary qHTS for inhibitors of nuclear receptor binding SET domain protein 2 (NSD2) in an RCH-ACV wild type WT cells (2C) (AID 1645877; active = well fitted curve in the direction sought with a large enough effect; an effect the other way counts as inactive or inconclusive; also: nearly all actives have a fitted effect of over 70% in size; also: potency is read from the fitted curve at half-maximal effect).

Several values for one entry are separate records, joined by “and”; a condition that tells them apart may be missing. Identical values can stand only once. Inconclusive results are not listed. Activity calls are given as the source filed them. Unless noted, calls follow the shape of the dose curve; as a rule, active = well fitted curve in the direction sought with a large enough effect in the repeat runs; inconclusive = weak or mixed curves; inactive = no such curve, though single readings can be large; an effect the other way counts as inactive or inconclusive.

Chain of Cytochrome P450 2C9 (Homo sapiens) (P11712 whole entry, looked up): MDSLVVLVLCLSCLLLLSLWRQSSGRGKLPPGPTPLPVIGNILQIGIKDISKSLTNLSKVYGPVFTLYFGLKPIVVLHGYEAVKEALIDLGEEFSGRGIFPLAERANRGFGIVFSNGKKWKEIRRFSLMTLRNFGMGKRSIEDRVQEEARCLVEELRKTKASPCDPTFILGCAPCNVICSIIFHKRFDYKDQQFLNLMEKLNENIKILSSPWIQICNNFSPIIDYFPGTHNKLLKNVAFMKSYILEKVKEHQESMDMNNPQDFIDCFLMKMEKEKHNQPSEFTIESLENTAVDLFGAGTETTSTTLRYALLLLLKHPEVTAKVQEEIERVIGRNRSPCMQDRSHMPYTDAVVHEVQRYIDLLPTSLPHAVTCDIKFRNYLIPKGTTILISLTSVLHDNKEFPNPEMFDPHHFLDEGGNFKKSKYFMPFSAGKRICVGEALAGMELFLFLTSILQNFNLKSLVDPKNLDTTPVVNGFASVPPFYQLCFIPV

Consider `COc1ccc(C=CC(=O)Nc2ccccc2C(=O)O)cc1OC`, for which the Potency entry in assay [1] was “inactive”. The Potency in assay [2] was 16.9 µM (active).
Consider `CC1CCN(c2cc(N3CCN(C)CC3)ccc2NC(=O)c2cc(C#N)c[nH]2)CC1`, for which the Potency in assay [1] is 1.2 µM (active).
In the case of `Cc1ccc2c(c1)c1c(n2CCc2ccc(C)nc2)CCN(C)C1`, the results for the Potency in assay [1], in assay [2] and in assay [3] were 8.49 µM (active), 10.7 µM (active) and 14.5 µM (active), respectively.
`CN1[C@H]2CC[C@H]1CC(OC(=O)c1c[nH]c3ccccc13)C2` (stereo partly drawn): the Potency in assay [1] is 12 µM (active). For the same compound, the Potency result in assay [2] is “inactive”.
Take `CC[C@H](C)C(=O)O[C@H]1C[C@H](O)C=C2C=C[C@H](C)[C@H](CC[C@@H](O)C[C@@H](O)CC(=O)O)[C@H]21`: the Potency result in assay [1], in assay [2], in assay [3] and in assay [5] was “inactive” each time. The call in assay [4] was inactive.
Turning to `O=C(CCCN1CCN(c2ccc(F)cc2)CC1)NC1c2ccccc2CSc2ccccc21` (stereo not drawn), the Potency is 4.36 µM (active) in assay [1] and 8.71 µM (active) in assay [2].
As for `O=C(Nc1cccc(C(F)(F)F)c1)Nc1cc(S(=O)(=O)NC2CC2)ccc1-c1ccsc1`, the Potency in assay [1] is 5.35 µM (active); in assay [2], 3.38 µM (active); in assay [3], 23.5 µM (active); in assay [5], 23 µM (active).
`COc1nccc(-c2c(-c3ccc(F)cc3)ncn2C2CCC(O)CC2)n1` (stereo not drawn): the Potency entry in assay [1] and in assay [2] was “inactive” each time. Moreover, in assay [5], the Potency is 20.9 µM (active).
As to `CC(C)C[C@@H](C(=O)N[C@H](C(=O)OC1CCCC1)c1ccccc1)[C@H](O)C(=O)NO`, in assay [1], the Potency entry is “inactive”. Also, the Potency in assay [2] is 5.35 µM (active); in assay [3] it was 14.8 µM (active); in assay [5] it was 14.8 µM (active).
As to `CCc1cccc(CC)c1NC(=O)N1Cc2[nH]nc(NC(=O)c3ccc(N4CCN(C)CC4)cc3)c2C1`, the Potency result in assay [1] and in assay [2] was “inactive” each time. Moreover, the Potency is 817 nM (active) and 1.18 µM (active) in assay [3]; 409 nM (active) and 468 nM (active) in assay [5].
On to `Cc1cn([C@@H]2C[C@@H](O)[C@H](CO)O2)c(=O)[nH]c1=O`, for which the Potency entry in assay [1], in assay [2], in assay [3] and in assay [5] was “inactive” each time.
In the case of `O=C(Nc1cccc2c(=O)cc(-c3nn[nH]n3)oc12)c1ccc(OCCCCc2ccccc2)cc1`, the Potency in assay [1] is 15.5 µM (active); in assay [2] it was 7.76 µM (active). The Potency result in assay [3] and in assay [5] was “inactive” each time.
`C[C@@H](N)c1ccc(C(=O)Nc2ccnc3[nH]ccc23)cc1`: the Potency entry in assay [1] and in assay [2] was “inactive” each time. Further, the Potency was 9.34 µM (active) in assay [3] and 4.17 µM (active) in assay [5].
Turning to `COc1ccc(-c2cc3nccn3c(Nc3ncccc3C(N)=O)n2)cc1OC`, the Potency entry in assay [1] is “inactive”. The Potency in assay [2] is 5.35 µM (active); in assay [3], 0.649 µM (active); in assay [5], 0.728 µM (active).
Consider `COc1ccc(CCC(=O)Nc2nc3ccc(Cl)cc3s2)cc1OC`, for which the Potency result in assay [1], in assay [3] and in assay [5] was “inactive” in each case. Moreover, the Potency in assay [2] is 6.01 µM (active).
As for `CN(C)CCOc1cc(-c2cn[nH]c2)ccc1NC(=O)C1COc2ccccc2O1` (stereo not drawn), the figures for the Potency in assay [1], in assay [2] and in assay [5] were 2.68 µM (active), 0.674 µM (active) and 4.59 µM (active), respectively.
As for `NS(=O)(=O)c1cc(Cl)c(Cl)c(S(N)(=O)=O)c1`, the Potency result in assay [1], in assay [2], in assay [3] and in assay [5] was “inactive” in each case.
In the case of `CCN1C[C@H](C)n2c(c(O)c3c(=O)n(Cc4ccc(F)c(Cl)c4)nc(C(=O)NC)c32)C1=O`, the Potency entry in assay [1], in assay [3] and in assay [5] was “inactive” throughout. Besides, the Potency in assay [2] was 8.49 µM (active).
In the case of `CNC(=O)c1c(-c2ccc(F)cc2)oc2cc(N(CCO)S(C)(=O)=O)c(C3CC3)cc12`, the Potency entry in assay [1], in assay [3] and in assay [5] was “inactive” each time. Further, the Potency in assay [2] was 10.7 µM (active).
Consider `CC[C@H](CC#N)OC(=O)N[C@@H](C)c1cccc(NC(=O)Nc2ccc(-c3cnco3)c(OC)c2)c1`, for which the Potency in assay [1] is 0.338 µM (active); in assay [2], 0.0756 µM (active); in assay [3], 129 nM (active) and 166 nM (active); in assay [5] it was 0.23 µM (active).
Turning to `Cc1ccccc1-n1c(Cn2nc(-c3cccc(O)c3)c3c(N)ncnc32)nc2cccc(C)c2c1=O`, the Potency entry in assay [1] is “inactive”. The Potency was 2.13 µM (active) in assay [2], 0.186 µM (active) in assay [3] and 0.728 µM (active) in assay [5].
As for `COc1ccnc(CS(=O)c2nc3ccc(OC(F)F)cc3[nH]2)c1OC` (stereo not drawn), the Potency in assay [1] was 5.49 µM (active) and 16.9 µM (active); in assay [2], 27.5 µM (active) and 21.3 µM (active); in assay [3], 15 µM (active) and 18.6 µM (active); in assay [5], 15 µM (active) and 18.6 µM (active).
Regarding `Cc1cc(C(C)Nc2ccccc2)c2nc(N3CCOCC3)cc(=O)n2c1` (stereo not drawn), the Potency entry in assay [1] was “inactive”. The Potency in assay [2] is 1.07 µM (active); in assay [3], 2.3 µM (active) and 2.63 µM (active); in assay [5], 2.3 µM (active) and 2.63 µM (active).
In the case of `Cn1c(=O)c(-c2c(Cl)cccc2Cl)cc2cnc(Nc3cccc(C(=O)O)c3)nc21`, the Potency result in assay [1], in assay [2], in assay [3] and in assay [5] was “inactive” throughout.
As to `O=C(Nc1ccc(OC(F)(F)F)cc1)c1sccc1NCc1ccnc2ccccc12`, the Potency in assay [1] was 16.9 µM (active); in assay [2], 7.56 µM (active); in assay [3] it was 16.6 µM (active) and 14.6 µM (active); in assay [5], 18.6 µM (active).
Consider `CNC1CCC(N(Cc2cccc(-c3ccncc3)c2)C(=O)c2sc3ccccc3c2Cl)CC1` (stereo not drawn), for which the Potency in assay [1] was 4.25 µM (active); in assay [2] it was 10.7 µM (active); in assay [3], 5.15 µM (active) and 9.34 µM (active); in assay [5], 5.78 µM (active) and 7.42 µM (active).
